Measurements from PubChem BioAssay AID1362 (SRMLSC, 2008).
The campaign covered roughly 190,000 compounds. About 4,000 (2.1%) were called active. No stated cut-off is given here; in the data, active means inhibition above about 58%; inactive means the rest, inconclusive results apart; tested in S. cerevisiae. For the sample, actives were picked, then their nearest neighbours and some compounds at random.

Assay: growth inhibition of WT strain, primary screen, mitochondrial fusion inhibitor project, WT and mutant strains, chemical genetic (AID 1362)
Conditions: mitochondrial fusion phenotypic screen, at 10 µM
[1] = WT strain, growth inhibition, stronger effect = higher value

Compound	inhibition [1]	inhibition (mutant strain inhibition) [%]
O=C(COC(=O)c1ccco1)NCc1ccc(Cl)cc1	2.75% (inactive)	-1.13
CCC(C(=O)OCC(=O)Nc1c(Cl)cc(Cl)cc1Cl)c1ccccc1 (stereo not given)	11.1% (inactive)	-9.47
CC1CCN(C(=S)c2cccc(O)c2)CC1	-7.57% (inactive)	21.7
CC(C)NC(=S)NN=C1CCCCCCCCCCC1	69.5% (active)	53.1
O=S(=O)(c1ccc(-c2ccccc2)cc1)N1CCCC1	-9.92% (inactive)	-14.9
COc1ccc(-c2nnc(SCC(=O)c3cccs3)o2)c(OC)c1	63.6% (active)	-1.8
O=c1cc(N2CCCCC2)c(-c2ccccc2)nn1Cc1cccc(F)c1	87.9% (active)	46.3
O=[N+]([O-])c1ccc2[nH]c3c(c2c1)CCCC3O (stereo not given)	-3.98% (inactive)	12
C=CCn1c(N)c(C(=O)OCC(C)C)c2nc3ccccc3nc21	66.3% (active)	-15.2
CCn1c(SCC(=O)Nc2nc3ccc(OC)cc3s2)nnc1-c1ccoc1C	42% (inactive)	9.68
Cc1ccc(NC(=O)CC2S/C(=N/N=C3\CCCc4ccccc43)NC2=O)cc1 (stereo not given)	83.8% (active)	33.5
CC1(C)CCCC2=C1CC1C(=O)N(c3ccccc3)C(=O)C1C2 (stereo not given)	6.4% (inactive)	-1.63
CCOC(=O)N1CCN(Cc2nc3ccc([N+](=O)[O-])cc3c(=O)n2-c2cccc(OC)c2)CC1	-16.2% (inactive)	2.45
FC(F)(F)COc1nc(N2CCCCC2)nc(N2CCNCC2)n1	3.34% (inactive)	2.8
COC(=O)N/N=C/c1cn(CCCOc2ccc(C)cc2)c2ccccc12	2.1% (inactive)	-14.3
O=C(c1ccco1)N1CCN(c2cccc(Cl)c2)CC1	7.68% (inactive)	-0.39
COc1ccc(-c2cc(-c3ccc(N)cc3)nc(N)c2C#N)cc1OC	42.1% (inactive)	-0.07
COC(=O)c1sc2ncccc2c1OCc1ccc(Cl)cc1Cl	12.8% (inactive)	-2.97
CCCCc1nnc(NC(=O)CSc2nc(N)cc(=O)[nH]2)s1	-9.03% (inactive)	-14.2
Cc1ccnc(NC(=O)CCC(=O)N(CC(=O)NCc2ccccc2)Cc2ccco2)c1	-6.89% (inactive)	16.9
O=C(c1cc(Cl)cc(Cl)c1)N1CCC(=O)N(C(COCc2ccccc2)Cc2ccccc2)CC1 (stereo not given)	71.4% (active)	11.6
O=C(c1cccnc1)N(c1cc2sc(=O)oc2c2ccccc12)S(=O)(=O)c1ccccc1	69% (active)	25.4
Cc1noc(C)c1COc1ccc2ccc(=O)oc2c1	7.56% (inactive)	-14.3
CC(C)Cn1c(CN(Cc2ccccc2)Cc2ccccc2)nc2c1c(=O)n(C)c(=O)n2C	85.5% (active)	23.3
Fc1ccc(N2N=C(c3cccs3)CC2c2ccco2)c(F)c1 (stereo not given)	70.8% (active)	10.1
Cc1cccc(NC(=S)NCCN(C2CCCCC2)C2CCCC2)c1	6.36% (inactive)	-17.7
COc1ccc(NC(=O)COc2ccc(C(=O)OCC(=O)N(C)C3CCS(=O)(=O)C3)cc2OC)cc1 (stereo not given)	-3.64% (inactive)	1.53
COC(=O)CNC(=O)c1ccc(OC2CCN(C(=O)C3CC3)CC2)cc1	1.17% (inactive)	10.2

Compound	inhibition [1]	inhibition (mutant strain inhibition) [%]
CCCCc1nc(NCc2ccccc2)c(C#N)c2c1CCCC2	-9.79% (inactive)	2.15
CC(C)Oc1ccc(CCc2nnc(SCC(=O)O)n2-c2ccccc2)cc1	-10.3% (inactive)	10.7
CN(NC(=O)C1CC(=O)N(c2ccccc2)C1)C1=NS(=O)(=O)c2ccccc21 (stereo not given)	-6.62% (inactive)	8.77
Cc1ccc(Nc2ccc(C(N)=O)cc2[N+](=O)[O-])cc1	2.16% (inactive)	-8.75
O=C(Nc1ccc2cn[nH]c2c1)c1ccc(S(=O)(=O)N2CCOCC2)cc1	2.7% (inactive)	11.1
O=C(CS(=O)(=O)Cc1ccccc1)Nc1cccnc1	90.1% (active)	19.3
CN(C)CCCNC(=S)NCc1ccc(Cl)cc1	-0.46% (inactive)	2.88
CCC(C)(C)NC(=O)/C=C/c1cc(OC)c(OC)c(S(=O)(=O)N2CCc3ccccc32)c1	7.15% (inactive)	8.01
C=CCn1c(=NC(=O)c2cccs2)sc2cc(NC(C)=O)ccc21	-0.58% (inactive)	5.07
Cc1nc(N2CCOCC2)c2c(C)c(C(=O)Nc3ccc(C(F)(F)F)cc3)sc2n1	47.4% (inactive)	-8.5
O=C(/C=C/c1ccc(F)cc1)NCCNC(=O)/C=C/c1ccc(F)cc1	8.8% (inactive)	-17
CCN(CC)C(=O)Oc1ccc(OC(=O)N(CC)CC)cc1	-3.56% (inactive)	8.46
O=C(C1CCN(C2CCN(Cc3cccc4c3OCO4)CC2)CC1)N1CCOCC1	5.02% (inactive)	2.36
COc1ccccc1C(=O)N1CC2(C)CC1CC(C)(C)C2 (stereo not given)	18.6% (inactive)	10.1
C=CCNC(=S)NNC(=O)c1ccc(Br)o1	-3.81% (inactive)	3.41
CN1CCN(S(=O)(=O)c2cccc(C(=O)N3CCc4ccccc43)c2)CC1	-3.09% (inactive)	-6.02
Cc1ccc(NC(=O)CN2CCC(C(N)=O)CC2)cc1[N+](=O)[O-]	-8.61% (inactive)	-3.52
O=C(COc1ccc(S(=O)(=O)N2CCCCC2)cc1)NCc1ccccn1	14.7% (inactive)	2.79
CC1=CC2=NC(=O)CC(C)(C(=O)N(CC(=O)NC(C)(C)C)Cc3ccccc3)N2C=C1 (stereo not given)	-18.1% (inactive)	-9.57
Cc1cc(C)n(-c2nc(SCC(=O)N3CCCC3)c3c4c(sc3n2)CCCC4)n1	62% (active)	38.4
CCCCNC(=O)N1CCN(S(C)(=O)=O)CC1	3.54% (inactive)	2.85
Cc1ccc(S(=O)(=O)CCC(=O)OCc2ccccc2)cc1	0.5% (inactive)	13.9
Cc1ccc(OCC(=O)Nc2ccc(S(=O)(=O)Nc3ccccn3)cc2)cc1	-2.17% (inactive)	-9.5
Cc1ccc(Cl)cc1NC(=O)C1CCN(S(C)(=O)=O)CC1	-9.34% (inactive)	-12.3
COC(=O)C1=C(C)N(C(C)c2ccccc2)C(=O)/C1=C\c1ccco1 (stereo not given)	58.3% (active)	-4.58
COC(=O)C1=C(N)Oc2c(oc(CO)cc2=O)C1c1c(F)cccc1Cl (stereo not given)	-8.54% (inactive)	-4.27
Cc1ccc(-c2csc(NC(=O)c3cccs3)n2)cc1	22.4% (inactive)	16.9
